Screening data from PubChem BioAssay.
Beta cell apopt: blocks beta cell apoptosis; INS-1E cytokine-induced death, ATP luminescence, 48 h; percent of positive-control rescue, neutral wells zero; AID 435005; 0.8% of 300,000 active; protection from apoptosis, % (test concentration not listed);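 active = Every replicate reaches about 75%, or at least half do and their mean reaches it too, limit read from the data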;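 note: 0% = cytokine-treated negative control wells and 100% = positive control rescue; higher means more ATP so stronger rescue from cytokine killing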
Bfl-1 A1 inh: inhibitors of the anti-apoptotic protein A1, read as caspase activation | caspase activation, % (no concentration beside the values) | 0.066% of 330,000 active | MEF A1-2A-BIM cells, Caspase-Glo 3/7 luminescence, 3 h; percent of clofoctol response, vehicle zero;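 active = over half of replicate activation scores above 10%, or exactly half above 10 with the replicate mean above 10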
Jurkat NFkB inh: inhibitors of the PMA/ionomycin-induced NF-kB reporter in Jurkat cells | PMA/ionomycin-induced NF-kB luciferase reporter, luminescence | inhibition, % at 4 µM | 0.53% of 330,000 active | AID 435003; in the data active = inhibition above about 50%
NTR1 agonist: activates human neurotensin receptor 1. NTR1-U2OS beta-arrestin-GFP spot imaging, agonist mode. 0.17% of 330,000 active. P30989. activation, % at 20 µM;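 active = activation at or above 40% of the spot to cytoplasm intensity ratio, with at least 20 cells analyzed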;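 note: 0% = DMSO without peptide and 100% = 100 nM NTR1 peptide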
697 NFkB inh: inhibitors of the PMA/ionomycin-induced NF-kB reporter in 697 B cells. 697 B-cell NF-kB luciferase reporter, 16 h. inhibition, % at 4 µM. 0.33% of 330,000 active. AID 435022; in the data active = inhibition above about 35%
Mdm2 MdmX PPI: disrupts the human Mdm2-MdmX interaction; O15151+Q00987; SaOS-2 split-luciferase Mdm2/MdmX complementation, luminescence; inhibition, % at 8 µM; 3% of 330,000 active;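 active = inhibition of at least 50% at 8 µM in the primary screen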
Target sequence (O15151 whole entry, looked up): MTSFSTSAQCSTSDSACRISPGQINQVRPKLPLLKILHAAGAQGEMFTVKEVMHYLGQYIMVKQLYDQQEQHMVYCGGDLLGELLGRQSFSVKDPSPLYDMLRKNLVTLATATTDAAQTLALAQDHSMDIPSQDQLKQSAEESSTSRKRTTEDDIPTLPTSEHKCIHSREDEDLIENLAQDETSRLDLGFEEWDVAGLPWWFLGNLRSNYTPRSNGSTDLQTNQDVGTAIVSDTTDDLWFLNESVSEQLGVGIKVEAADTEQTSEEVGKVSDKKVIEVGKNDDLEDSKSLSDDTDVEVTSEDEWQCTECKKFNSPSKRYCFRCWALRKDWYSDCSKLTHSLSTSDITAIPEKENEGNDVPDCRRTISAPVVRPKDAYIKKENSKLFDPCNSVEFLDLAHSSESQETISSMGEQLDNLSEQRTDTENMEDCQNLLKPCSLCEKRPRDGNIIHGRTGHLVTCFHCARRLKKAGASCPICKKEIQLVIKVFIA
Target sequence (Q00987 whole entry, looked up): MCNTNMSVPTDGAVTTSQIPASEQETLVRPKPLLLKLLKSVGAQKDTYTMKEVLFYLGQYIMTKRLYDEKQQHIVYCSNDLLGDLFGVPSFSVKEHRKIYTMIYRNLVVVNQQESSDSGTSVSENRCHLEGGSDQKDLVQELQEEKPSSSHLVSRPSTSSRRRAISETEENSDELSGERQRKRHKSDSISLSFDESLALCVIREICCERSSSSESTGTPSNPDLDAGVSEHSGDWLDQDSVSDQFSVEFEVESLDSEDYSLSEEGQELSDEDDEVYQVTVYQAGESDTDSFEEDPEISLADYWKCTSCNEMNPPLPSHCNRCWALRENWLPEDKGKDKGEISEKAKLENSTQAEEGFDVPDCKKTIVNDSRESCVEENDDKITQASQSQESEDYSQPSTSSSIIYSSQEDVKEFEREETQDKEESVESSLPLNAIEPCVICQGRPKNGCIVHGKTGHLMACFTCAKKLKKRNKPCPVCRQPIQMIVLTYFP
Jurkat NFkB conf: lowers PMA/ionomycin-induced NF-kB signal in Jurkat cells | shares compounds with Jurkat NFkB inh | Jurkat NF-kB luciferase, 16 h | inhibition, % at 4 µM | 27% of 2,700 active | AID 435020;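 active = inhibition reaching about 45% at 4 µM in either replicate, limit read from the data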;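 note: plate controls were PMA/ionomycin stimulated DMSO wells for no effect and unstimulated DMSO wells for full effect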
697 NFkB conf: inhibitors of the PMA/ionomycin-induced NF-kB reporter in 697 B cells, retest | shares compounds with 697 NFkB inh | 697 B-cell NF-kB luciferase, 16 h | inhibition, % at 4 µM | 35% of 2,000 active | AID 449746; in the data active = inhibition mostly above about 28%, no sharp cut-off; inactive = mostly below about 22%
Mdm2-MdmX conf: human Mdm2/MdmX binding inhibition, confirmed; shares compounds with Mdm2 MdmX PPI; luminescent assay; inhibition, % at 8 µM; 55% of 10,000 active; in the data active = inhibition above about 40%
FLuc counter: full-length luciferase inhibition in Mdm2/MdmX counter-screen. shares compounds with Mdm2 MdmX PPI. SaOS-2 full-length luciferase counterscreen, luminescence. inhibition, % at 8 µM. 77% of 6,200 active;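 active = mean inhibition at 8 µM reaching about 37%, which flags the compound as non-specific, limit read from the data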;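 note: p53-null SaOS-2 cells with luciferase driven by a doxycycline-inducible promoter; compound on cells about two nights before reading with doxycycline added after day one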
* marks the source's active call; other numbers are inactive results; i = inactive; ? = inconclusive; . = not tested or not shown. An excerpt weighted towards active compounds, which were near 3.8% of everything screened.

SMILES | Beta cell apopt | Bfl-1 A1 inh | Jurkat NFkB inh | NTR1 agonist | 697 NFkB inh | Mdm2 MdmX PPI | Jurkat NFkB conf | Mdm2-MdmX conf | FLuc counter | others
Cc1c(C(=O)N/N=C/c2ccc(N(C)C)cc2)[nH]c2ccc(Cl)cc12 | 28.2 | -0.1 | 50.4* | 8.5 | 13.0 | 64.7* | 0.1 | 51.3* | 69.2*
C=C1C(O)[C@@H]2O[C@]3(CC[C@H](/C=C/C(C)[C@@H]4CC(C)=CC5(O[C@H](C[C@@](C)(O)CO)CCC5O)O4)O3)CC[C@H]2O[C@@H]1C(O)CC(C)[C@H]1OC2(CCCCO2)CCC1C (stereo not given in full) | 76.4* | ? | 91.7* | -0.6 | -405.5 | 87.7* | 77.8* | 89.8* | 33.4 | 697 NFkB conf=-170.3
CC(C)C1COC(c2cccc3ccccc23)=N1 (stereo not given) | 4.7 | 0.5 | -158.7 | 1.2 | -193.4 | -121.6 | -40.2 | . | .
Cc1cccnc1Nc1nc(-c2ccccn2)cs1 | 100.7* | -9.7 | 81.0* | 6.0 | -346.7 | 74.3* | 8.3 | 35.6 | . | 697 NFkB conf=-174.7
COc1ccc(N/N=C/c2c(C(=O)O)ccc3ccccc23)cc1 | 116.1* | 1.1 | 54.2* | 5.9 | -8.5 | 85.9* | 41.7 | 90.0* | 24.1
Cc1ccc2c(Cl)c(C(=O)NCC3CCCO3)sc2c1 (stereo not given) | 2.2 | -3.4 | -158.7 | -2.3 | -125.0 | -166.9 | -45.9 | . | .
Cc1ccc(/C=N/NC(=O)c2cc(-c3cccnc3)nc3ccccc23)cc1 | 19.3 | 1.2 | 62.8* | 9.0 | -14.5 | 53.9* | 11.6 | 40.5* | 48.2*
CN1CC(=O)N(CC(=O)Nc2cccc3ccccc23)C1=O | -9.9 | 1.0 | -9.9 | 0.5 | 2.0 | -23.1 | . | . | .
O=C(Oc1ccc2ccccc2c1Cl)N1CCCCCC1 | -1.3 | -4.2 | -306.9 | 9.2 | i | -7.3 | -140.4 | . | . | 697 NFkB conf=i
CN(C(=O)OC(C)(C)C)c1ccc(-c2nc3ccccc3s2)cc1 | 2.5 | -11.5 | 68.8* | 7.2 | 66.4* | 87.6* | 90.3* | 90.5* | 24.8 | 697 NFkB conf=48.2*
CCN(CC)S(=O)(=O)c1ccc(N/N=C(\C)c2ccncc2)nc1 | -6.3 | 1.2 | -6.2 | 2.7 | 3.4 | 4.8 | . | . | .
COc1ccc(-c2cc3nc(C)n(N)c(=O)c3s2)cc1 | 53.4 | -8.9 | 79.7* | 0.4 | 53.4* | 88.7* | 82.7* | 88.2* | 55.9* | 697 NFkB conf=49.2*
C/C(=N\NC(=O)C(c1ccccc1)c1ccccc1)c1ccccn1 | 87.8* | -1.0 | 78.8* | 11.1 | -12.2 | 74.8* | 16.2 | 64.2* | 49.6*
O=C(Nc1nc2ccccc2[nH]1)c1ccc(Cl)cc1 | 23.9 | -9.0 | -139.7 | -1.3 | -319.6 | -7.5 | . | . | . | 697 NFkB conf=-341.6
Cc1ccc(-c2csc(N3C(=N)SCC3=O)n2)cc1 | -1.9 | -7.0 | -103.5 | 1.1 | -268.0 | -135.9 | . | . | . | 697 NFkB conf=-168.9
Cc1cc(C)n(-c2nc(SCC(=O)O)c3c4c(sc3n2)COC(C)(C)C4)n1 | 9.5 | 0.9 | 18.9 | 2.8 | 2.8 | 7.7 | . | . | .
O=C(N/N=C/c1ccc2c(c1)OCO2)c1cc(-c2ccncc2)nc2ccccc12 | 5.6 | 1.0 | 57.3* | 7.0 | -36.3 | 51.1* | 2.7 | 44.5* | 58.9*
COc1ccccc1NC(=O)/C(C#N)=C/C=C/c1ccco1 | 6.8 | -0.2 | 58.9* | -1.5 | 0.0 | 50.5* | -6.8 | 53.5* | 64.0*
N/C(=N\OCc1ccc([N+](=O)[O-])cc1)c1ccccn1 | -0.2 | -0.3 | 59.9* | -0.7 | 23.3 | 75.9* | 64.8* | 67.3* | 44.4*
C=CCn1c(O)c(N=NC(=O)CNC(=O)c2ccncc2)c2ccccc21 | 1.7 | 0.3 | 4.4 | -0.2 | -0.6 | 4.2 | . | . | .
Oc1[nH]c2ccccc2c1N=Nc1ccccc1 | -4.2 | -3.6 | -86.6 | 12.0 | -107.4 | -95.6 | . | . | .
Cc1cc(C(=O)Nc2nc3c(s2)CCCC3)cs1 | 14.2 | -6.3 | -164.8 | 2.4 | 0.3 | -159.8 | -97.1 | . | .
CCN1/C(=C/C=C/c2oc3ccc(-c4ccccc4)cc3[n+]2CC)Oc2ccc(-c3ccccc3)cc21 | 110.8* | -1.0 | 97.7* | -3.8 | 47.5* | 96.7* | 20.9 | 91.6* | 1.4 | 697 NFkB conf=-16.9
CCN(CC)S(=O)(=O)c1ccc(N/N=C/c2ccc(O)cc2O)nc1 | 66.4 | 0.0 | 50.6* | 0.7 | -66.4 | 64.8* | 13.8 | 78.5* | 49.9*
CC(NC(=O)Nc1ccc(Cl)cc1)c1ccccc1 (stereo not given) | -1.3 | -0.2 | -9.9 | 1.3 | -13.1 | 5.5 | . | . | .
SMILES | Beta cell apopt | Bfl-1 A1 inh | Jurkat NFkB inh | NTR1 agonist | 697 NFkB inh | Mdm2 MdmX PPI | Jurkat NFkB conf | Mdm2-MdmX conf | FLuc counter | others
CCOc1cc(CNc2ccc3c(c2)OCCO3)cc(Br)c1OC | 17.3 | -0.5 | 58.7* | 3.6 | 2.7 | 75.7* | 14.7 | 73.0* | 65.5*
COc1ccc(C(=O)NC(=O)NC2(C(Cl)(Cl)Cl)OCCO2)cc1 | -0.1 | -4.4 | -276.6 | -2.0 | -273.7 | -140.2 | -154.7 | . | . | 697 NFkB conf=-316.0
COc1cc(SC)ccc1C(=O)Nc1cccc(C)n1 | -0.8 | -5.9 | -153.3 | 2.4 | -152.8 | -158.3 | -68.7 | . | .
Cc1cc(/C=N/n2cnnc2)c(C)n1-c1ccc(OCc2ccc(Cl)cc2Cl)cc1 | 113.0* | 0.1 | 70.2* | 9.5 | 40.2* | 73.6* | 32.4 | 31.3 | . | 697 NFkB conf=12.7
COc1ccccc1NS(=O)(=O)c1ccc(C)c(C(=O)N2CCN(c3ccc(O)cc3)CC2)c1 | 7.1 | 3.6 | -9.9 | -2.2 | 3.5 | 19.2 | . | . | .
COc1ccc(NC(=O)Cn2nnc(-c3ccccc3NS(=O)(=O)c3ccc(OC)cc3)n2)cc1 | 14.7 | -0.8 | 71.6* | 5.6 | -54.1 | 67.0* | 64.4* | 54.8* | 83.4*
O=C(Oc1ccc2ccccc2c1Cl)N1CCCC1 | -4.5 | -2.9 | -153.6 | 0.1 | -386.0 | -133.5 | -100.7 | . | . | 697 NFkB conf=-336.6
CCc1noc(C)c1C(=O)OCC(=O)NC(=O)c1ccccc1 | . | -0.6 | -8.4 | -0.8 | 8.9 | 13.4 | . | . | .
COc1ccc(C)cc1NS(=O)(=O)c1ccc(-c2cnc(C3CC3)o2)cc1 | . | . | 65.6* | 4.7 | -272.4 | 82.6* | 68.3* | 52.0* | 111.4* | 697 NFkB conf=-213.2
CCN(CC)c1ccc2nc3ccccc3[n+](CC)c2c1 | 98.9* | -0.8 | 55.9* | 1.7 | 17.8 | 53.5* | 56.5* | 36.9 | .
COc1ccc(CCNC(=O)C(=O)NCC2CCCN2S(=O)(=O)c2ccc(OC)cc2)cc1 (stereo not given) | -7.5 | 1.0 | 17.5 | -1.3 | 7.6 | 22.1 | . | . | .
